MITF primary: blocks human microphthalmia-associated transcription factor. O75030. AlphaScreen MITF homodimerization, bead proximity signal. inhibition, % at 2.6 µM. actives 0.91% (n = 650,000); in the data active means inhibition above about 50%
FBW7 activator: activators of human E3 ligase FBW7 | actives 0.13% (n = 650,000) | Q969H0 | normalized activity (activation), % at 26.1 µM | AlphaScreen FBW7–phospho-cyclin E peptide binding, activator screen; in the data active means normalized activity above about 1.9%;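 further: purified mutant Fbw7 with reduced substrate affinity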
Target sequence (Q969H0 whole entry, looked up): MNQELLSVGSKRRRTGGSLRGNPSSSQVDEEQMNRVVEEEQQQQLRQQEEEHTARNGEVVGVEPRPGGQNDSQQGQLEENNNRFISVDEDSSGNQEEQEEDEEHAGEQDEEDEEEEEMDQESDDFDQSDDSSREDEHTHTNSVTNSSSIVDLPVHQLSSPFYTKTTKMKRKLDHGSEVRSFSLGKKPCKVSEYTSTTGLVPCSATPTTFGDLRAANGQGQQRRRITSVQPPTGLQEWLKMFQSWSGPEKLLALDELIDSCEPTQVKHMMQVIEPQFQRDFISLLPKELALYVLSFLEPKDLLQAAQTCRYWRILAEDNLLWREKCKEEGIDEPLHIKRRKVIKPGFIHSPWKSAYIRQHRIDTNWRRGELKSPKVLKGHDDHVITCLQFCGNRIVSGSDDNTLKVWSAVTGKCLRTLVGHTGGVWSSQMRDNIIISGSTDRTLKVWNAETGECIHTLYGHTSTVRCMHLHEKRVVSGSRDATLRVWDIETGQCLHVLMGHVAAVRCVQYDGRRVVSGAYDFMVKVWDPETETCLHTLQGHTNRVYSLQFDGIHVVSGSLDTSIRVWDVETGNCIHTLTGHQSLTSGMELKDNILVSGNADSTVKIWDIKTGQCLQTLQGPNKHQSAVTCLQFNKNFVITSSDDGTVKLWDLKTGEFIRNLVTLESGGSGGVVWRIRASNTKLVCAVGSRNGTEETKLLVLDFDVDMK
TEAD-YAP inh: TEAD-YAP interaction inhibition. HEK-TIYL cells, TEAD-Gal4/YAP UAS-luciferase luminescence. inhibition, % at 9.12 µM. actives 1.4% (n = 640,000); in the data active means inhibition above about 32%
GPR151 ag: activates the human receptor GPR151; PathHunter beta-arrestin GPR151 cells, luminescence; activation, % at 11.2 µM; AID 1508602; actives 1% (n = 650,000); Q8TDV0; in the data active means activation above about 4.9%
GPR151 confirm: confirmation of human GPR151 activators; AID 1508609; activation, % at 11.2 µM; shares compounds with GPR151 ag; 6,700 tested, under 10 active; GPR151 PathHunter beta-arrestin cells, luminescence, 90 min; % of EA-reagent control over plate median;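 active means mean percent activation across replicates above the confirmation screen cutoff of 4.91%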
GPR119 ag: GPR119 activation, counter-screen for GPR151 activators; GPR119 PathHunter beta-arrestin cells, luminescence, 90 min; 0 = compound-well median, 100 = enzyme-acceptor control; actives 0.3% (n = 6,700); shares compounds with GPR151 ag; activation, % at 11.2 µM;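 active means mean percent activation in the counterscreen above 29.09%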;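 further: counterscreen on off-target GPR119 to flag nonselective hits from the GPR151 activator screen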
A number is an active result; ! = a repeat was not active. Rows were chosen to be rich in hits. Some 3.4% of all compounds tested hit in one or more screens of this group.

Screening O=C(Oc1ccccc1[N+](=O)[O-])c1ccccc1Cl returned MITF primary inactive, FBW7 activator inactive, TEAD-YAP inh inactive, GPR151 ag 10, GPR151 confirm inactive and GPR119 ag inactive.
Screening COc1ccc(S(=O)(=O)Oc2cccc(C=C3C(=O)NC(=O)NC3=O)c2)cc1 returned MITF primary inactive, FBW7 activator inactive, TEAD-YAP inh inactive, GPR151 ag 6.1, GPR151 confirm inactive and GPR119 ag inactive.
For COc1cc(Cl)cc(/C=C2\C(=O)NN(c3ccccc3)C2=O)c1O the results were MITF primary inactive, FBW7 activator inactive, TEAD-YAP inh inactive, GPR151 ag 5.7, GPR151 confirm inactive and GPR119 ag inactive.
CC(=O)N1CCc2cc(NS(=O)(=O)c3ccc4ccccc4c3)ccc21 was read as MITF primary inactive, FBW7 activator inactive, TEAD-YAP inh inactive, GPR151 ag 5.0, GPR151 confirm inactive and GPR119 ag inactive.
COc1ccc(NC(=O)c2ccc(Br)o2)cc1[N+](=O)[O-] was read as MITF primary inactive, FBW7 activator inactive, TEAD-YAP inh inactive and GPR151 ag inactive.
Screening Cc1ccc(NC(=O)CC2(CC(=O)O)CCCCC2)c(C)c1 returned MITF primary inactive, FBW7 activator inactive, TEAD-YAP inh inactive, GPR151 ag 5.7, GPR151 confirm inactive and GPR119 ag inactive.
Fc1cc(-c2cn[nH]c2)cc(-c2ccnc(Nc3ccc(-n4cnc(C(F)(F)F)n4)cc3)n2)c1 was read as MITF primary inactive, FBW7 activator inactive, TEAD-YAP inh inactive and GPR151 ag inactive.
COC(=O)c1c(NC(=S)N2CCN(C(=O)C3CCCO3)CC2)sc2c1CCC2 (centres undefined) was read as MITF primary inactive, FBW7 activator inactive, TEAD-YAP inh inactive and GPR151 ag inactive.
For CCCn1ncc(CN2CCC(n3nccc3NC(=O)CCc3ccccc3)CC2)c1C the results were MITF primary inactive, FBW7 activator inactive, TEAD-YAP inh inactive, GPR151 ag 6.6, GPR151 confirm inactive and GPR119 ag inactive.
Screening O=C(Cc1ccccc1)N/N=C/c1cccc2ccccc12 returned MITF primary inactive, FBW7 activator inactive, TEAD-YAP inh inactive and GPR151 ag inactive.
`CCCCC1=CC2=CC(=O)C(C)(OC(=O)CCc3ccccc3)C(=O)C2=CO1` (centres undefined) gave MITF primary inactive, FBW7 activator inactive, GPR151 ag 8.4, GPR151 confirm inactive and GPR119 ag inactive.
Screening CCOc1ccc(C2Nc3ccccc3C(=O)N2c2ccc(F)c(Cl)c2)cc1 (centres undefined) returned MITF primary inactive, FBW7 activator inactive, TEAD-YAP inh inactive and GPR151 ag inactive.
For COc1ccc(C2C(C(=O)OC(C)C)=C(C)NC3=C2C(=O)CC(c2ccccc2)C3)cc1OC (centres undefined) the results were MITF primary inactive, FBW7 activator inactive, TEAD-YAP inh inactive and GPR151 ag inactive.
`COc1cccc(N2C(=O)CC(N3CCN(c4ccccn4)CC3)C2=O)c1` (centres undefined) gave MITF primary inactive, FBW7 activator inactive, TEAD-YAP inh inactive, GPR151 ag 5.1, GPR151 confirm inactive and GPR119 ag inactive.
`CC(NC(=O)CCl)c1ccc(F)cc1F` (centres undefined) gave MITF primary inactive, FBW7 activator inactive, TEAD-YAP inh inactive, GPR151 ag 5.2, GPR151 confirm inactive and GPR119 ag inactive.
CSC(=N)N was read as MITF primary inactive, FBW7 activator inactive, TEAD-YAP inh inactive, GPR151 ag 11!, GPR151 confirm inactive and GPR119 ag inactive.
Screening CC(C)CS(=O)(=O)Nc1ccc2c(c1)CCCN2S(=O)(=O)c1ccc(F)cc1 returned MITF primary inactive, FBW7 activator inactive, TEAD-YAP inh inactive, GPR151 ag 5.2, GPR151 confirm inactive and GPR119 ag inactive.
`COc1ccc(NC(=O)CC2C(=O)N(c3ccc(Cl)cc3)C(=S)N2CCCN2CCOCC2)cc1` (centres undefined) gave MITF primary inactive, FBW7 activator inactive, TEAD-YAP inh inactive, GPR151 ag 5.0, GPR151 confirm inactive and GPR119 ag inactive.
CN(C)CCCNS(=O)(=O)c1ccc2c(c1)Cc1cc(S(=O)(=O)NCCCN(C)C)ccc1-2 was read as MITF primary inactive, FBW7 activator inactive, TEAD-YAP inh inactive and GPR151 ag inactive.
For CSC1=C(C#N)C(c2cccs2)C(C(=O)Nc2ccccc2)=C(C)N1 (centres undefined) the results were MITF primary inactive, FBW7 activator inactive, TEAD-YAP inh inactive and GPR151 ag inactive.
